The list is not random: actives were taken first. Their share in the collection is about 2.9%.
GRK2 inh = blocks RNA aptamer binding to human GRK2; P25098; 330,000 tested, 0.59% active; bead flow cytometry, FAM-aptamer displacement from GRK2; AID 488847; inhibition of aptamer binding, % at 10 µM;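 active = inhibition of aptamer binding above 40%, roughly 3 SD of noise, on plates passing a quality check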;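 note: median bead fluorescence of bound FAM aptamer so fluorescent compounds give negative values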
B2AR ag = agonists of human beta-2 adrenergic receptor inducing internalization | P07550 | Am2.2-beta2AR cells, FAP receptor internalization, flow cytometry | response, % (test concentration not listed) | 340,000 tested, 0.43% active | AID 504454;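 active = response above a set limit, near 3 SD of response in nonfluorescent compounds, cut at about 42% in these data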
Target sequence (P07550 whole entry, looked up): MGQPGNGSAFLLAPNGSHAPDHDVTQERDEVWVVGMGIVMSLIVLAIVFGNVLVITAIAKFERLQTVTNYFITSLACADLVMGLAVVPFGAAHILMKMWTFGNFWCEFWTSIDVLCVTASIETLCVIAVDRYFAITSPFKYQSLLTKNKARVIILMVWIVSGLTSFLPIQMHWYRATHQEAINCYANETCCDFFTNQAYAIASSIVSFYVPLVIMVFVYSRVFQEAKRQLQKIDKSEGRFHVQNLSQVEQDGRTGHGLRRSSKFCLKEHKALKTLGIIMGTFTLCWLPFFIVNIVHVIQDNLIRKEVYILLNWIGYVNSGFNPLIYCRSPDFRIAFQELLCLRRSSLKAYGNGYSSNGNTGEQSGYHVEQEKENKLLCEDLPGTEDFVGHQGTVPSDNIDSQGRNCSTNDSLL
NadD block = NadD (S. aureus) enzyme inhibition; purified NadD enzyme, colorimetric absorbance read-out; inhibition, % at 20 µM; 360,000 tested, 0.78% active; in the data active = inhibition above about 26%
PP1 inh = counter-screen for PP5 inhibitors: inhibitors of human PP1-alpha. purified PP1alpha, OMFP fluorescence. inhibition, % at 6.7 µM. 320,000 tested, 0.9% active;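 active = inhibition above the mean inhibition of all tested compounds plus 3 SD, computed separately for each screening campaign, cut at about 15% in these data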
Granule exo inh = blocks lytic granule exocytosis; TALL-104 LAMP-1 surface exposure, flow cytometry; cells stimulated with thapsigargin and PMA; inhibition, % at 10 µM; 360,000 tested, 0.66% active; AID 651702;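 active = inhibition above about 55%, limit read from the data; inconclusive = no clear call, values can overlap the other calls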
Numbers stand for hits; i = inactive; ? = inconclusive; nt = no result shown.

SMILES	GRK2 inh	B2AR ag	NadD block	PP1 inh	Granule exo inh
CCc1noc(C)c1C(=O)N(C)CC(=O)Nc1ccc(F)c(F)c1F	i	i	i	i	i
CCOC(=O)COc1ccc(/C=C/[N+](=O)[O-])c(OCC(=O)OCC)c1	i	53.6	i	i	i
CCOc1ccc(CCNC(=O)CSc2cc(=O)n(CC)c3ccccc23)cc1OCC	i	i	i	i	i
O=C(O)c1ccc(-c2nnn(Cc3cccc(C(F)(F)F)c3)n2)cc1	i	i	i	i	i
C=Cc1ccc(Cn2c(C)c(C(=O)NCCC#N)sc2=O)cc1	nt	nt	i	nt	i
Oc1ccc(/C=N/Nc2ncnc3c2ncn3Cc2ccccc2)cc1O	i	i	39	i	i
O=C(O)C1CC=CCC1C(=O)NNc1ccccc1 (configuration not stated)	i	i	i	i	i
CC(C)(C)c1ccc(/C=N/N2C(=O)CSC2=S)cc1	i	64.9	i	i	i
CCCNC(=O)Cn1cnc2sc(C(=O)NCCN(CC)CC)c(C)c2c1=O	i	i	i	16	i
O=C(NCCc1ccccc1)/C(=C\c1ccc([N+](=O)[O-])cc1)NC(=O)c1ccco1	i	i	i	i	i
CCCCc1cc(=O)oc2c(C)c(OCC(=O)N3C[C@H]4C[C@@H](C3)c3cccc(=O)n3C4)ccc12	i	i	i	17	i
Oc1cc(CNCc2ccccc2)c(O)cc1CNCc1ccccc1	nt	i	57.3	nt	i
CS/C(=N\S(=O)(=O)c1cccs1)Nc1ccc(Cl)cc1	i	i	i	i	i
CCOC(=O)c1ccc(NC(=O)Cn2ncc(Cl)c(Cl)c2=O)cc1	i	74	i	i	i
CCOc1ccc(/C=C/[N+](=O)[O-])c2ccccc12	i	78.1	i	i	101.5
CCn1ccnc1CN(C)Cc1cn(-c2cc(C)ccc2C)nc1-c1ccccc1	i	i	i	i	i
CC(C)n1c(=O)c2ccccc2n1Cc1cn(-c2ccc(Cl)cc2)nn1	nt	nt	i	nt	i
C=CCN(c1ccccc1)S(=O)(=O)c1cccc(C(=O)Nc2nc3ccccc3[nH]2)c1	i	i	i	16.7	i
CC(Sc1nnc(NCc2ccccc2)s1)C(=O)Nc1ccc2c(c1)C(=O)c1ccccc1C2=O (configuration not stated)	i	i	38	17	i
NS(=O)(=O)c1ccc(CCn2c(=S)[nH]c3ccc(F)cc3c2=O)cc1	i	i	i	i	i
O=C1C(Br)=C(c2ccccc2)C(c2ccccc2)=C1c1ccccc1	nt	i	i	nt	106
Cc1cc(-n2c(C)cc(C(=O)CN3C(=O)C(=O)N(C)C3=O)c2C)no1	i	i	i	nt	i
Cc1ccc2[nH]c(O)c(N=NC(=O)c3ccc(NS(=O)(=O)c4cccs4)cc3)c2c1	i	i	43	i	i
COc1ccc(CN(C)CC(=O)Nc2ccccc2C(=O)NC2CC2)cc1F	i	i	i	nt	i
COc1cccc(/C=N/Nc2nc3ccccc3n3cnnc23)c1O	i	109	i	i	i
SMILES	GRK2 inh	B2AR ag	NadD block	PP1 inh	Granule exo inh
Cc1cccc(NC(=O)CN2C(=O)S/C(=C\c3cc(C)n(C)c3C)C2=O)c1	i	i	i	16	i
O=C(c1cc(C2CC2)nn1-c1ccccc1)N1CCN(c2ccc(O)cc2)CC1	nt	i	i	nt	i
COc1ccc(C(=O)N/N=C/c2cccnc2)cc1	i	i	i	i	i
COc1ccc2c3c(cccc13)OC2=O	i	i	i	i	i
CCOc1ccccc1C(=O)N1CCN(c2cccc(Cl)c2)CC1	i	i	i	i	i
COc1ccccc1/C=C/C(=O)Nc1cccc(S(=O)(=O)N2CCOCC2)c1	i	i	i	i	i
CCN(CC)CCCNC(=O)C1CCN(C(=O)c2oc3cc4sc(N(C)C)nc4cc3c2C)CC1	i	i	i	i	i
CCc1oc(C(=O)O)cc1CN(CC)CC	i	i	i	i	i
O=C(NCc1cccnc1)/C(=C/c1ccc(-c2ccc(Cl)cc2)o1)S(=O)(=O)c1ccccc1	i	108.5	i	i	86.7
O=C(N/N=C/c1ccc(O)cc1O)NC12CC3CC(CC(C3)C1)C2	i	44.2	i	i	i
Cc1ccc(-c2cc(C(=O)NCc3ccco3)c3ccccc3n2)o1	i	i	i	15.3	i
C=CCNc1nc(NCCOc2ccccc2Cl)c2sc(-c3ccccc3)cc2n1	nt	nt	i	nt	i
